From PubChem BioAssay (NCATS)
Inconclusive results are not listed. The source made the active and inactive calls. Calls follow the shape of the dose curve; as a rule, active = well fitted inhibition curve with a large enough effect; inconclusive = small, poorly fitted or top-dose-only effect; inactive = flat fitted curve, though single readings scatter.

Assays:
[1] = Drug repurposing screens with cells derived from glioblastoma tumor samples (AID 1345199); details: GBM patient neurospheres viability, ATP luminescence, 48 h; also: nearly all actives have a fitted effect of over 40% in size
Method in brief: (§1)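 Four patient lines of CD133+ GBM neurospheres were screened at several concentrations; hits were retested in those lines plus three slower-growing GBM lines, using 48-hour treatment and ATP-based viability.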

[2] = test system: astro; assay: as above; details: viability, ATP luminescence, 48 h; series mostly up to 45.9 µM
Method in brief: as §1

[3] = at 45.9 µM (top of the series), tumour line B
[4] = at 45.9 µM (top of the series), tumour line D
[5] = at 46.1 µM (top of the series), tumour line C
[6] = at 46 µM (top of the series), tumour line A
% is scaled to controls: 0 for no effect and ±100 for the full control effect; potency is read from the fitted curve at half-maximal effect.

O=C1CC[C@@H](C(=O)N[C@H]2C[C@@H]2c2ccccc2)N1
inactive: activity, negative = cell killing [1, 3] -8.87% | activity, negative = cell killing [1, 4] -2.23% | activity, negative = cell killing [1, 5] 4.74% | Potency [2]

COC1[C@@H](O[C@@H]2O[C@H](C)[C@@H](O[C@H]3C[C@@](C)(O)[C@H](OC(=O)CC(C)C)[C@H](C)O3)[C@H](N(C)C)[C@H]2O)[C@@H](CC=O)C[C@@H](C)[C@@H](O)/C=C/C=C/C[C@@H](C)OC(=O)C[C@H]1OC(C)=O (stereo partly drawn)
inactive: activity, negative = cell killing ([1]; at 20 µM (top of the series), tumour line C) -1.06% | activity, negative = cell killing ([1]; at 21.2 µM (top of the series), tumour line B) -12.1% | activity, negative = cell killing ([1]; at 21.2 µM (top of the series), tumour line D) -12.4% | Potency [2]

[O]=[Bi][O]C(=O)[O][Bi]=[O]
inactive: activity, negative = cell killing [1, 3] -5.84% | activity, negative = cell killing [1, 4] -17.8% | activity, negative = cell killing [1, 5] 0.454% | Potency [2]

COc1ccc(C(=O)c2ccc(C)cc2)c(O)c1
inactive: activity, negative = cell killing [1, 3] -19.8% | activity, negative = cell killing [1, 4] -4.36% | activity, negative = cell killing [1, 5] -21.4% | Potency [2]

CC12CCC(C[N+](C)(CCC[N+](C)(C)C)C1)C2(C)C (stereo not drawn)
inactive: activity, negative = cell killing [1, 3] -11.8% | activity, negative = cell killing [1, 4] -25.7% | activity, negative = cell killing [1, 5] 21.9% | Potency [2]

CCc1ccc(S(=O)(=O)O)cc1
inactive: activity, negative = cell killing [1, 3] 3.64% | activity, negative = cell killing [1, 4] -9.65% | activity, negative = cell killing [1, 5] -22.1% | Potency [2]

CC12CCC(C1)C(C)(C)C2=O (stereo not drawn)
inactive: activity, negative = cell killing [1, 3] -4.04% | activity, negative = cell killing [1, 4] -4.98% | activity, negative = cell killing [1, 5] 19.6% | Potency [2]

CC(C)C[C@@H](NC(=O)[C@@H](O)[C@H](N)Cc1ccccc1)C(=O)O
inactive: activity, negative = cell killing [1, 3] -12.5% | activity, negative = cell killing [1, 4] -2.21% | activity, negative = cell killing [1, 5] -22.2% | Potency [2]

CC[C@H]1NC(=O)[C@@H](NC(=O)c2ncccc2O)[C@@H](C)OC(=O)[C@H](c2ccccc2)NC(=O)[C@@H]2CC(=O)CCN2C(=O)[C@H](Cc2ccccc2)N(C)C(=O)[C@@H]2CCCN2C1=O
inactive: activity, negative = cell killing [1, 3] -1.4% | activity, negative = cell killing [1, 4] 17.7% | activity, negative = cell killing [1, 5] -11% | Potency [2]

C[C@@H]1C[C@H]2[C@@H]3CCC4=CC(=O)C=C[C@]4(C)[C@@]3(F)[C@@H](O)C[C@]2(C)[C@@]1(O)C(=O)COC(=O)c1cccc(S(=O)(=O)O)c1
inactive: activity, negative = cell killing [1, 3] -14.3% | activity, negative = cell killing [1, 4] -16.1% | activity, negative = cell killing [1, 6] -5.39% | Potency [2]

CC(C)(Oc1ccc(C2CCCc3ccccc32)cc1)C(=O)O (stereo not drawn)
inactive: activity, negative = cell killing [1, 3] -18.2% | activity, negative = cell killing [1, 4] -16.7% | activity, negative = cell killing [1, 6] -21.9% | Potency [2]

Cc1nc(NS(=O)(=O)c2ccc(N)cc2)nc(C)c1Br
inactive: activity, negative = cell killing [1, 3] -13% | activity, negative = cell killing [1, 4] -4.79% | activity, negative = cell killing [1, 6] -28.7% | Potency [2]

CC/C=C\C/C=C\C/C=C\C/C=C\C/C=C\C/C=C\CCC(=O)O
inactive: activity, negative = cell killing [1, 3] -3.27% | activity, negative = cell killing [1, 4] -12.5% | activity, negative = cell killing [1, 5] -20.7% | Potency [2]

CC(C)CCC[C@@H](C)[C@H]1CC[C@H]2[C@@H]3CC[C@@H]4C[C@H](O)CC[C@]4(C)[C@H]3CC[C@]12C
inactive: activity, negative = cell killing [1, 3] -2.13% | activity, negative = cell killing [1, 4] -20.8% | activity, negative = cell killing [1, 5] -6.49% | Potency [2]

CC1CCCCN1CCCOC(=O)c1ccccc1 (stereo not drawn)
inactive: activity, negative = cell killing [1, 3] -12.2% | activity, negative = cell killing [1, 4] -13.7% | activity, negative = cell killing [1, 5] -1.82% | Potency [2]

CO/N=C(\C(=O)N[C@@H]1C(=O)N2C(C(=O)[O-])=C(C[n+]3ccc(N)n3CCO)CS[C@H]12)c1csc(N)n1
inactive: activity, negative = cell killing [1, 3] -6.9% | activity, negative = cell killing [1, 4] -6.66% | activity, negative = cell killing [1, 5] -25.8% | Potency [2]

CCCCCCCCCCCCCCCCCC[N+](C)(C)CCC[Si](OC)(OC)OC
inactive: activity, negative = cell killing [1, 3] -16.4% | activity, negative = cell killing [1, 4] -4.63% | activity, negative = cell killing [1, 5] -7.69% | Potency [2]

O=C(O)COc1ccc(CCNS(=O)(=O)c2ccccc2)s1
inactive: activity, negative = cell killing [1, 3] -8.15% | activity, negative = cell killing [1, 4] -13.5% | activity, negative = cell killing [1, 5] -21.9% | Potency [2]

Cc1ncc(C[n+]2csc(CCOP(=O)(O)OP(=O)(O)O)c2C)c(N)n1
inactive: activity, negative = cell killing [1, 3] -10% | activity, negative = cell killing [1, 4] -6.5% | activity, negative = cell killing [1, 5] 18.5% | Potency [2]

CCN(CC)C(=O)[C@]1(c2ccccc2)C[C@@H]1CN
inactive: activity, negative = cell killing [1, 3] -4.91% | activity, negative = cell killing [1, 4] -13.9% | activity, negative = cell killing [1, 5] -22.9% | Potency [2]

CN1C(C(=O)Nc2ccccn2)C(=O)c2sc(Cl)cc2S1(=O)=O (stereo not drawn)
inactive: activity, negative = cell killing [1, 3] -14.7% | activity, negative = cell killing [1, 4] -14% | activity, negative = cell killing [1, 5] -4.03% | Potency [2]

C[C@]12CCC(=O)C[C@@H]1CC[C@@H]1[C@@H]2CC[C@]2(C)C=CC[C@@H]12
active: Potency ([1]; tumour line A) 20 µM
inactive: activity, negative = cell killing [1, 3] -7.67% | activity, negative = cell killing [1, 4] -11.4% | Potency [2]
